# Source: PubChem BioAssay
# Sampled rows, rich in hits. Any-hit rate of the full collection: about 21%.
# SARS PLP yeast – qHTS of Yeast-based Assay for SARS-CoV PLP; Potency, µM (highest dose often 32.9 µM), without a hit: at the highest dose activity, positive = growth rescue, most hits filed as activators; S. cerevisiae expressing SARS-CoV PLpro, growth rescue; 330,000 compounds, 0.19% hits; calls by dose curve; note: potency is the fitted concentration of half-maximal effect; 0% is about no effect; nearly all actives have a fitted effect of over 55% in size
# Pf growth 96h – Primary qHTS for delayed death inhibitors of the malarial parasite plastid, 96 hour incubation; P. falciparum luciferase reporter growth, 96 h; Potency, µM (series often up to 28.7 µM), for the others: at the top dose activity change, negative = inhibition, hits mostly inhibitors; 320,000 compounds, 6.9% hits; note: potency is the fitted concentration of half-maximal effect; % is set by controls: 0 for no effect and ±100 for the full control effect
#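 Infected RBCs, 2% Hct / 0.05% parasitemia final; luciferase-reporter P. falciparum; cpd 96 h, 37 C, 5% CO2; luciferase detection reagent; luminescence.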
# Pf growth 48h – Primary qHTS for delayed death inhibitors of the malarial parasite plastid, 48 hour incubation. 310,000 compounds, 5.9% hits. P. falciparum luciferase growth in erythrocytes, 48 h. Potency, µM (series often up to 28.7 µM), inactives show at the top dose activity change, negative = inhibition, most hits filed as inhibitors. AID 504832, 2011; note: potency is the fitted concentration of half-maximal effect; % is set by controls: 0 for no effect and ±100 for the full control effect
#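 Compounds are pin-transferred into medium, infected erythrocytes (2% hematocrit, 0.1% parasitemia final) are added, and plates sit one parasite generation at 37 C in 5% CO2. Detection reagent is then added and luminescence measured.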
# NS1 inh – qHTS Assay for Inhibitors of Influenza NS1 Protein Function. Potency, µM (series often up to 46.1 µM), inactives show at the top dose activity, positive = more growth. 270,000 compounds, 0.4% hits. AID 2326, 2010; calls by dose curve; note: potency is the fitted concentration of half-maximal effect; actives are rising curves; nearly all actives have a fitted effect of over 50% in size
#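 Growth recovery, yeast-based: influenza A NS1 expressed in S. cerevisiae causes slow growth, and suppressors are detected by OD600. The parent strain without NS1 is used as positive control.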
# Shiga toxin inh – A qHTS for Small Molecule Inhibitors of Shiga Toxin; AID 2315, 2010; inhibition, % at 38.7 µM; 290,000 compounds, 9.2% hits; Vero cells, Shiga toxin protein synthesis inhibition reporter; in the data active = inhibition mostly above about 28%, no sharp cut-off; inactive = mostly below about 43%; note: 0% is about no effect
# Cycloheximide cs – Cycloheximide Counterscreen for Small Molecule Inhibitors of Shiga Toxin | cell reporter, cycloheximide protein synthesis inhibition counterscreen | 300,000 compounds, 12% hits | max response, %; in the data active = max response mostly above about 13%, no sharp cut-off; inactive = mostly below about 14%; note: read at 38.3 µM for the half of the compounds with a filed dose; 0% is about no effect
# An asterisk follows results filed as active; ? = inconclusive; · = not tested or not shown; [ ] = remark or other dose. Unless noted, calls come from the whole dose curve; as a rule, active = well fitted inhibition curve with a large enough effect; inconclusive = small, poorly fitted or top-dose-only effect, or another doubt; inactive = no such curve, though single readings can be large or run the other way.
SMILES,SARS PLP yeast,Pf growth 96h,Pf growth 48h,NS1 inh,Shiga toxin inh,Cycloheximide cs
COc1ccc(CC(=O)c2ccc(OC3OC(CO)C(O)C(O)C3O)cc2O)cc1 (stereo not drawn),0%,?,10%,5%,84*,14*
O=C1N(Cc2cccc(Cl)c2)C[C@@H]2C[C@@H](c3cccn3-c3nccs3)N3CCC[C@@]123,-2%,?,?,0%,-5,-3
CC(NC(=O)COC(=O)c1ccccc1O)C1CC2CCC1C2 (stereo not drawn),-8%,·,·,·,·,·
O=C(c1ccc(Br)o1)N1CCN(c2ccccn2)CC1,-3%,2%,-27%,-2%,15,9
CC(C)(C)NC(=O)CN(C(=O)c1snc(C(=O)NC2CCCCC2)c1N)c1ccc(F)cc1,2%,?,7.4µM*,17%,-19,-4
CCOP(=O)(OCC)c1nc(-c2cccc3ccccc23)oc1NCc1ccccc1,-6%,?,?,-17%,-5,-2
CCOC(=O)C1(Cc2ccccc2C)CCCN(C(=O)CCC(=O)OC)C1 (stereo not drawn),2%,?,-7%,17%,11,-2
CC1CCC2(CC1)NC(=S)N(c1ccccc1)N2 (stereo not drawn),-16%,-26%,·,-60%,41,24
COc1cc(/C=N/NC(=O)c2ccncc2)ccc1OC(C)=O,-3%,?,8%,11%,-11,-2
Cc1ccccc1OCc1nc(-c2ccccc2)no1,-9%,·,156%,-19%,66*,39*
O=S(=O)(O)c1ccc(-c2nnc(-c3ccccn3)nc2-c2ccc(S(=O)(=O)O)o2)o1,·,·,·,-5%,·,·
Cc1ccc(C(=O)N(c2ccccn2)C(C)c2ccco2)cc1C (stereo not drawn),2%,?,·,-3%,0,18*
Cc1ccc(-c2csc(NC(=O)/C=C/c3ccco3)c2C(=O)O)cc1,1%,0%,68%,-64%,86*,36*
O=C(Nc1ccc(NC(=O)c2ccco2)cc1)c1cnccn1,0%,?,97%,-28%,58,25*
C/C(=N\Nc1ccc([N+](=O)[O-])cc1)c1cccc(N)c1,-18%,144%,178%,-74%,123*,39*
CCCc1nnc2n1N=C(c1ccc(C)cc1)CS2,2%,?,6%,-32%,-3,4
Cc1c(Cc2ccccc2)c(=O)oc2c(C)c(OCC(=O)NCC3CCC(C(=O)O)CC3)ccc12 (stereo not drawn),5%,-24%,?,-20%,-5,-5
Cc1nc(-c2ccc(S(=O)(=O)N3CCCN(CCc4ccccc4)CC3)s2)cs1,1%,4.1µM*,?,-1%,9,-1
Cn1c(O)c(N=NC(=O)c2cccc(S(=O)(=O)N3CCCCC3)c2)c2ccccc21,-3%,7.4µM*,10µM*,19%,-7,-1
CCC(C)C1NC(=S)N(C2CCCCC2)C1=O (stereo not drawn),-11%,?,?,-21%,-16,-1
CC(=O)Nc1ccc(SCC(c2ccccc2)N2CCN(CC(C)C)CCC2=O)cc1 (stereo not drawn),·,·,·,·,14,15
Cc1cc(F)ccc1S(=O)(=O)Nc1ccccc1C(=O)Nc1ccccc1-c1nc2ccccc2[nH]1,-4%,1.9µM*,9.3µM*,17%,-9,16
Cc1ccc(S(=O)(=O)N2CCN(C(=O)CCc3c[nH]c4ccccc34)CC2)cc1,-11%,?,?,·,·,·
Cc1cc(Nc2cccc(C(F)(F)F)c2)n2nc(C)nc2n1,1%,0%,?,5%,-11,-2
CCOc1cccc(CNCc2ccc(C(=O)O)cc2)c1,4%,37%,18%,·,-1,-14
SMILES,SARS PLP yeast,Pf growth 96h,Pf growth 48h,NS1 inh,Shiga toxin inh,Cycloheximide cs
CC(C)(C)NC(=S)Nc1cccc(C(F)(F)F)c1,17%,?,?,13%,4,8
CC(=O)Nc1ccc(NC(=O)/C=C/c2ccc(Cl)cc2)cc1,0%,?,33%,·,26*,30*
O=C(NN=C1C2CC3CC1CC(Cl)(C3)C2)c1cccs1,-5%,17%,194%,·,35,45*
CCCC[n+]1ccn(C2=C([O-])c3ccccc3C(=O)/C2=N\S(=O)(=O)c2ccc(Br)cc2)c1,13%,?,3.3µM*,14%,2,1
Cc1c(C(c2ccc([N+](=O)[O-])cc2)c2c(C)n(C)n(-c3ccccc3)c2=O)c(=O)n(-c2ccccc2)n1C,-4%,?,?,25%,26,3
CCCN1CCc2cccc3c2C1Cc1ccc(O)c(O)c1-3 (stereo not drawn),·,·,·,-32%,·,·
COC1=C2C[C@H](C)C[C@H](OC)[C@H](O)[C@@H](C)/C=C(/C)[C@H](OC(N)=O)[C@@H](OC)/C=C\C=C(\C)C(=O)NC(=CC1=O)C2=O,·,·,·,·,-8,-1
COc1ccc(/C=N/c2oc(C)c(C)c2C#N)c(OC)c1,0%,12µM*,-9%,1%,-7,-3
CCOc1ccc(-n2cc(C(=O)N3CCC(C)CC3)c3cc(OC)c(OC)cc3c2=O)cc1,-10%,77%,9.3µM*,-18%,-7,28
CCOc1ccc(S(=O)(=O)N(C)C2CCCCC2)cc1,8%,1.7µM*,28%,-32%,-9,-1
Cc1cc(C)n(-c2nc(NC(C)(C)C)nc(NC(C)(C)C)n2)n1,2%,16%,?,4%,-10,-4
Cc1cccc(S(=O)(=O)C(C#N)c2nc3ccccc3nc2N2CC(C)OC(C)C2)c1 (stereo not drawn),·,25%,?,-16%,26,7
Cn1nc(C(F)(F)F)c2cc(C(=O)O)sc21,4%,-20%,-3%,·,-2,8
Nc1nc(SCC(=O)O)[nH]c(=O)c1NC(=O)c1ccco1,1%,36%,4%,-1%,-4,-1
Cc1nn(-c2ccccc2)c(Cl)c1/C=N/NC(=O)c1ccc(NS(=O)(=O)c2cccs2)cc1,1%,-8%,?,-6%,32,20*
COc1cc(/C=C/c2nc3ccccc3c(=O)n2-c2cccc(O)c2)ccc1O,4%,-26%,0%,2%,59*,17
Cc1cc(NC(=O)Nc2cccc(C)c2C)no1,-1%,43%[1.15 µM],28%,·,18,16
CCOC(=O)c1ccc(NC(=O)NCCN2CCCCC2)cc1,3%,·,-25%,-1%,-1,9.3*
Cc1ccc(C=Nc2ccccc2C(N)=O)o1,-24%,202%,155%,?,61*,61*
O=[N+]([O-])c1ccc(CSC2=NCCS2)cc1,2%,-3%,32%,19%,·,27*
O=C(C1=C[C@H](c2ccc(C(F)(F)F)cc2)C[C@H](OCCCCO)O1)N1CCN(Cc2ccc3c(c2)OCO3)CC1,-1%,3.7µM*,5.9µM*,-13%,-8,-1
